Test results: the supplement of paper PMC10338343
± gives the standard deviation.

Legend:
[1] = tested on: MILI (PIWIL2) piRISC loaded with L1MC piRNA (26 nt); test: pre-steady-state target cleavage rate (min^-1); guide: L1MC piRNA 5'p-UAACUAAAUACUAUGCAAGCUGUAGG; higher = faster piRNA-guided slicing of the target; conditions: auxiliary factor: 500 nM mouse GTSF1
Method in brief: (§1)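 Using HEPES–potassium acetate buffer at 33 °C, 1 nM active affinity-purified piRISC with a single synthetic guide was mixed with 0.1 nM transcribed, DNA-blocked target RNA library for 0–8 or 0–960 min, with or without 500 nM GTSF1 partner protein. Uncleaved targets were sequenced and normalised to depth and to weakly complementary targets, and three trials were pooled with k3 capped at 0.0001 min^-1. A burst-and-steady-state fit gave the pre-steady-state cleavage rate.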

[2] = tested on: EfPiwi piRISC loaded with L1MC piRNA (26 nt); test: pre-steady-state target cleavage rate (min^-1); auxiliary factor: 500 nM Ephydatia muelleri Gtsf1; guide: L1MC piRNA 5'p-UAACUAAAUACUAUGCAAGCUGUAGG; MIWI and MILI are mouse PIWI proteins and EfPiwi is from a freshwater sponge; tags in brackets are library labels; higher = faster piRNA-guided slicing of the target
Method in brief: as §1

Sequence | pre-steady-state target cleavage rate [1] | pre-steady-state target cleavage rate [2]
UCCUCCUACAGCUUGCAUACUAUUUAGUAA | 0.0473 ± 0.012 | 0.00454 ± 0.0033
UCCUGGAACAGCUUGCAUAGUAAUUAGUAA | 0.108 ± 0.015 | 0.00418 ± 0.0019
UCCUCCUACAGCUUGCAUAGUAUUGUAGUUA | 0.166 ± 0.045 | 0.0032 ± 0.0012
UCCUGGAACAGCUAGCAUAGUAUUUAGAAA | 0.219 ± 0.034 | 0.00262 ± 0.0023
UCCUCCUAGAGCUUGCAUAGUAUUUUCAAA | 0.0731 ± 0.019 | 0.00252 ± 0.0022
UCCUGCUUGUGCUUGCAUAGUAUUUAGAAA | 0.0115 ± 0.0056 | 0.00373 ± 0.0022
UCCUGCUACAGCUUGCAUAGUAUUAACUUA | 0.0306 ± 0.0076 | 0.00397 ± 0.0027
UCCUGCUACAGCUUGCAUAGUAAAAAGUAA | 0.0283 ± 0.0099 | 0.00322 ± 0.0027
UCCUGGUACAGCUUGCAUUGUAUUUAGAAA | 0.0202 ± 0.0075 | 0.00329 ± 0.0019
UCCUGGAACAGCUUGCAUAGUAAUUAGAUA | 0.0936 ± 0.022 | 0.00318 ± 0.0015
